The values that follow come from PubChem BioAssay.

Records with an inconclusive call do not appear. Active and inactive are the calls of the source.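 Rule for the calls, unless noted: active = percent response above a set limit, the screen-wide mean plus 3 SD (cut at about 130% in these data); inactive = the rest.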

Test [1] in a line: rapamycin-like changes in RPL19A-GFP expression – cell-based, S. cerevisiae, multiplex flow cytometry, primary screen (AID 1862; in the data active = percent of DMSO control GFP below about 86%;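 note: lower values mimic rapamycin by blocking the RPL19A rise seen in DMSO cells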). The settings on record: S. cerevisiae RPL19A-GFP strain, flow cytometry fluorescence, 3 h; at 10 µM; stronger effect = lower value.
Test [2] in a line: TOR pathway GLN3 branch reporter MEP2-GFP changes – S. cerevisiae, multiplex flow cytometry, primary screen (AID 1867;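 active = GFP response, as percent of the DMSO control, above the screen-wide mean plus 3 SD, about 139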;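 note: median GFP channel fluorescence of barcode-gated MEP2-GFP cells measured by flow cytometry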). As to conditions: S. cerevisiae MEP2-GFP strain, 3 h, at 10 µM, stronger effect = higher value, 100% means same as DMSO wells. In general terms: A flow cytometer gives signals particle by particle.
A short description of test [3]: TOR pathway RTG branch CIT2 reporter changes – S. cerevisiae, GFP fusion, multiplex flow cytometry, primary screen (AID 1870).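 Note: barcoded CIT2-GFP strain pooled with four other GFP strains with rapamycin as positive control; median GFP fluorescence per well over plate mean of DMSO wells so 100% = DMSO.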 As to conditions: S. cerevisiae CIT2-GFP expression, 3 h, at 10 µM, stronger effect = higher value.
A short description of test [4]: TOR pathway LAP4-GFP level changes – S. cerevisiae, multiplex flow cytometry, primary screen (AID 1873;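 active = GFP signal, as percent of the solvent control, above the screen mean plus 3 SD, about 149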). As to conditions: S. cerevisiae LAP4-GFP expression, 3 h, at 10 µM, stronger effect = higher value.
Test [5] in a line: yeast AGP1-GFP level changes, GLN3 branch – cell-based, multiplex flow cytometry, S. cerevisiae, primary screen (AID 1887;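 active = GFP signal above the screen-wide mean plus 3 SD, that is over about 124.5% of the solvent control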;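 note: AGP1-GFP fusion strain of S. cerevisiae within a five-strain barcoded multiplex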). As to conditions: 3 h, at 10 µM, stronger effect = higher value.
The nature of test [6]: reduced mouse 2C T cell binding to pMHC/ICAM-1 vesicles – MLPCN validation set, flow cytometry, LFA-1/ICAM-1 modulator project, pilot screen (AID 2523;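 active = response below a set limit, under 55% cells CD8-positive and vesicle-bound, and CD8 cells' 90th-percentile brightness under 279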;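 for vesicle binding response: mean PE anti-B7-1 fluorescence of CD8+ cells relative to row control; 100% = QL9-loaded vesicles with DMSO vehicle in the same plate row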). As to conditions: 2C mouse CD8+ T cells, at 7 µM, stronger effect = lower value; double positive events: measured here: CD8+/vesicle+ event percentage.
Test [7] addresses Integrin beta-1 (Homo sapiens) + Integrin alpha-4 (Homo sapiens) (UniProt P13612+P05556). The test can be described thus: alpha4beta1 integrin LIBS antibody binding reduction – U937 cells, HUTS-21 mAb, flow cytometry, validation set, VLA-4 allosteric modulator project, pilot screen (AID 2674;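 active = inhibition above 50%, about 3 SD of the validation set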;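 note: antibody binding induced by the VLA-4 ligand LDV present at three times its Kd; 0% = LDV ligand with antibody and no compound and 100% = antibody without LDV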). As to conditions: HUTS-21 LIBS mAb binding, at 6.7 µM, stronger effect = higher value, binding induced by LDV ligand.

Test [8] in a line: calorie-restriction mimetic ROS inhibitors, yeast – validation compound set, pilot screen (AID 2706;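 active = superoxide response below 65% of plate, a cut near 3 SD across the whole screen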;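 note: yeast exposed to compound for one week at 30 degrees C before staining; 100% = mean of all compound wells on the same plate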). The settings on record: S. cerevisiae aging, superoxide DHE fluorescence; at 10 µM; stronger effect = lower value.
Test [9] deals with Beta-adrenergic receptor kinase 1 (Homo sapiens) (UniProt P25098). The test can be described thus: GRK2 binders displacing RNA aptamer, biochemical, validation, human GRK2, bead flow cytometry (AID 488806;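 active = aptamer binding inhibition above 30%, about 3 SD of noise from non-fluorescent compounds; inactive = inhibition at or below 30%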). As to conditions: bead-bound GRK2, FAM-aptamer displacement, at 10 µM, stronger effect = higher value.
Chain of Beta-adrenergic receptor kinase 1 (Homo sapiens) (P25098 whole entry, looked up): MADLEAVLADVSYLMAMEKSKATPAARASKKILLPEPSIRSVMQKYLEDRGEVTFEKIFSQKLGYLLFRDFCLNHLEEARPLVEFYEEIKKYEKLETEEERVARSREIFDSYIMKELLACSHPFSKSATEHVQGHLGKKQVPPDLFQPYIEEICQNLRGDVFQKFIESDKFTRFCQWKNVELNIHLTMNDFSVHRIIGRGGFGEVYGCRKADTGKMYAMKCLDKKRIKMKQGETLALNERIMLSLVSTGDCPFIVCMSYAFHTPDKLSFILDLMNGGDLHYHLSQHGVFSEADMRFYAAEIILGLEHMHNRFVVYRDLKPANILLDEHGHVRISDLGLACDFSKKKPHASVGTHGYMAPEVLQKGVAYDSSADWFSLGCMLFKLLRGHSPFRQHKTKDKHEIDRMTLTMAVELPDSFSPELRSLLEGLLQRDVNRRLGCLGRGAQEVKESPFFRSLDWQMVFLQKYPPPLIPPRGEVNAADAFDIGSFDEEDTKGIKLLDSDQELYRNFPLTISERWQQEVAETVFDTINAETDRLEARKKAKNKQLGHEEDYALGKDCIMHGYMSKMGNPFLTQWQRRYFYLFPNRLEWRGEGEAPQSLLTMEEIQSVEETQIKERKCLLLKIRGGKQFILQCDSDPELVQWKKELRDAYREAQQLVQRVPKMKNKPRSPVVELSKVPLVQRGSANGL
Test [10] concerns the target Beta-2 adrenergic receptor (Homo sapiens) (UniProt P07550). Description: agonist-induced loss of surface beta2AR – cell-based, FAP fluorogen, flow cytometry, validation set, pilot screen (AID 504459;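 active = percent response above 42, roughly 3 SD of non-fluorescent test compounds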;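 note: agonist-driven loss of surface beta2AR via internalization measured by FAP dye flow cytometry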). The settings on record: Am2.2-beta2AR cells, at 10 µM, stronger effect = higher value.
Test [11] deals with AP-2 complex subunit beta (Homo sapiens) (UniProt P63010). Description: beta-arrestin/AP2 interaction blockers – biochemical, validation set, GST-AP2 beads, flow cytometry, pilot screen (AID 504541;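 active = inhibition above 54%, about 3 SD of non-fluorescent compounds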;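 note: AP2 carries R879A mutation and is captured from E. coli lysate; bead-bound FITC arrestin peptide fluorescence measuring arrestin peptide binding to AP2; 0% = DMSO wells and 100% = excess unlabeled arrestin peptide control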). As to conditions: FITC arrestin peptide, at 10 µM, stronger effect = higher value, AP2 beta2 appendage fragment, R879A mutant.
Chain of AP-2 complex subunit beta (Homo sapiens) (P63010 whole entry, looked up, the tested form may be a part, one chain of several): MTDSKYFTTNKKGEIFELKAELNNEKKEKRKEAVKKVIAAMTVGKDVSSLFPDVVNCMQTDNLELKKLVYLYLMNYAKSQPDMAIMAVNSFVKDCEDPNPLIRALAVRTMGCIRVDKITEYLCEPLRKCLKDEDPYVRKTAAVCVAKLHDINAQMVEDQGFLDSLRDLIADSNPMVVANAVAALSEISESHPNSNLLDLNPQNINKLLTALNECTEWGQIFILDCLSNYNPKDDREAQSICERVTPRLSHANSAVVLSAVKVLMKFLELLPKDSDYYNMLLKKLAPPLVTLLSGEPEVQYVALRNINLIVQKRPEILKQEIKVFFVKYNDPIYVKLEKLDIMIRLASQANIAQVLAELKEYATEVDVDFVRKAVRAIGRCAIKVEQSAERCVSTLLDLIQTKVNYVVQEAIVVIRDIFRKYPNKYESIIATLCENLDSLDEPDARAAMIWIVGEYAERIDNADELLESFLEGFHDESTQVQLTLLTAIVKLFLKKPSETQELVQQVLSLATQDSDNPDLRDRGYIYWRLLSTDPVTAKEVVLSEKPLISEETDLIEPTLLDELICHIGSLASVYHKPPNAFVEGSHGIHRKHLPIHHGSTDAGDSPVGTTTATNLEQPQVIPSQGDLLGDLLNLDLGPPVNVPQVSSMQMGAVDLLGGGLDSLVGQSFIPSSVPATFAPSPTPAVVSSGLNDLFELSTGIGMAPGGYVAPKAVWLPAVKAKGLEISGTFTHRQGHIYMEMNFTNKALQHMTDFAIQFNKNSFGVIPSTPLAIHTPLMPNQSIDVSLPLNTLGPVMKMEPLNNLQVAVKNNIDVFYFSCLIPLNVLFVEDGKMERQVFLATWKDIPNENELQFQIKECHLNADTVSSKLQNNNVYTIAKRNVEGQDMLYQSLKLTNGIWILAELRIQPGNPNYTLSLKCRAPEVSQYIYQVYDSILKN
Test [12] is described as follows: cytosolic pH regulators acting via V-ATPase – S. cerevisiae, pHLuorin, HTS validation (AID 504600; in the data active = response above about 15%;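 note: plate controls were DMSO for no effect and reference compound for full effect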). The settings on record: V-ATPase proton transport, at 10 µM, stronger effect = higher value.
Test [13] relates to anti-desmoglein-3 scFv antibody binding to human DSG3. The test can be described thus: blockers of pathogenic pemphigus antibody–desmoglein-3 binding – biochemical, validation compound set, bead-based, flow cytometry, pilot screen (AID 588368;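 active = binding below the plate cutoff, the plate median minus 3 SD, with a reading above zero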;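 note: signal is the median channel fluorescence of bead-bound GFP antibody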). The settings on record: Protein G beads, DSG3-Fc, scFv-GFP binding, at 10 µM, stronger effect = lower value.
Test [14] in a line: Nile Red efflux blockade in pump-expressing yeast – validation compound set, multiplex, phenotypic, pilot screen (AID 588506;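 active = efflux inhibition above 0.42, the validation set average plus 4 SD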;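 note: Nile Red retained in cells so higher fluorescence means more efflux inhibition; 0 = negative control wells and 1 = enniatin B 25 µM full block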). The settings on record: S. cerevisiae pump-expressing triplex, Nile Red efflux flow cytometry; at 10 µM; stronger effect = higher value; the pumps come from Candida albicans.
Test [15] has as its target ATP-binding cassette sub-family B member 6 (Homo sapiens) (UniProt Q9NP58). Description: blockers of ABCB6-driven porphyrin uptake – K562-ABCB6 cells, flow cytometry, validation set, pilot screen (AID 588550;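 active = inhibition above the screen-wide mean plus 3 SD, about 51%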;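 note: 0% = DMSO wells and 100% = benzethonium chloride 70 µM positive control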). As to conditions: K562-ABCB6 porphyrin accumulation, 1 h, at 10 µM, stronger effect = higher value.
The nature of test [16]: AML differentiation inducers, ER-HoxA9 marrow cells – cell-based, GFP/MAC1 double positive, flow cytometry, validation set, primary screen (AID 588685;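 active = differentiation response of at least 50%, scaled between solvent and reference control, from cells with both markers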;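 note: compound exposure lasts four days before antibody staining and flow analysis; 0% = DMSO wells and 100% = 5 µM fulvestrant positive control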). As to conditions: stronger effect = higher value, normalized: vehicle 0, fulvestrant 100.

Chain of Integrin beta-1 (Homo sapiens) + Integrin alpha-4 (Homo sapiens) (P05556 whole entry, looked up): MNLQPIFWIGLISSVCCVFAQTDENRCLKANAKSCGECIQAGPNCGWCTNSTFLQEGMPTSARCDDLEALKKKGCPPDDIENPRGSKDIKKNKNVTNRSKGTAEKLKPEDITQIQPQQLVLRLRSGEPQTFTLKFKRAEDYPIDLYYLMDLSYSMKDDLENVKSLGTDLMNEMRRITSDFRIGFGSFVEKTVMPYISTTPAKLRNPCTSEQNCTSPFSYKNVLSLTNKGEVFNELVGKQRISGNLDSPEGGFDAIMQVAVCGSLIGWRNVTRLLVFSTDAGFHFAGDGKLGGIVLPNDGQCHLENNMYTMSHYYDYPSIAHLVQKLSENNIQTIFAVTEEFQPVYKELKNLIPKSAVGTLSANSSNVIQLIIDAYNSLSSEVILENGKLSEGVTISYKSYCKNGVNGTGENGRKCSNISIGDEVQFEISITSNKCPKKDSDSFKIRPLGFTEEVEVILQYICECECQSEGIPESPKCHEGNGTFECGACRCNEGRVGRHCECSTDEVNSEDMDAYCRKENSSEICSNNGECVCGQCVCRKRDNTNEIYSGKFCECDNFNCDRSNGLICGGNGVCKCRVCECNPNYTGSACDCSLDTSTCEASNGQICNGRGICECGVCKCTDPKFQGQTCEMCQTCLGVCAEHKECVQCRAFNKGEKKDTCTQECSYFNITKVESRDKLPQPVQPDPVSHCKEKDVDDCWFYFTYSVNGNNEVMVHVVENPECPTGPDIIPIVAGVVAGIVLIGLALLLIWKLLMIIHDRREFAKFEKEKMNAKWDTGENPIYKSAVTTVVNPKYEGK
Chain of Integrin beta-1 (Homo sapiens) + Integrin alpha-4 (Homo sapiens) (P13612 whole entry, looked up): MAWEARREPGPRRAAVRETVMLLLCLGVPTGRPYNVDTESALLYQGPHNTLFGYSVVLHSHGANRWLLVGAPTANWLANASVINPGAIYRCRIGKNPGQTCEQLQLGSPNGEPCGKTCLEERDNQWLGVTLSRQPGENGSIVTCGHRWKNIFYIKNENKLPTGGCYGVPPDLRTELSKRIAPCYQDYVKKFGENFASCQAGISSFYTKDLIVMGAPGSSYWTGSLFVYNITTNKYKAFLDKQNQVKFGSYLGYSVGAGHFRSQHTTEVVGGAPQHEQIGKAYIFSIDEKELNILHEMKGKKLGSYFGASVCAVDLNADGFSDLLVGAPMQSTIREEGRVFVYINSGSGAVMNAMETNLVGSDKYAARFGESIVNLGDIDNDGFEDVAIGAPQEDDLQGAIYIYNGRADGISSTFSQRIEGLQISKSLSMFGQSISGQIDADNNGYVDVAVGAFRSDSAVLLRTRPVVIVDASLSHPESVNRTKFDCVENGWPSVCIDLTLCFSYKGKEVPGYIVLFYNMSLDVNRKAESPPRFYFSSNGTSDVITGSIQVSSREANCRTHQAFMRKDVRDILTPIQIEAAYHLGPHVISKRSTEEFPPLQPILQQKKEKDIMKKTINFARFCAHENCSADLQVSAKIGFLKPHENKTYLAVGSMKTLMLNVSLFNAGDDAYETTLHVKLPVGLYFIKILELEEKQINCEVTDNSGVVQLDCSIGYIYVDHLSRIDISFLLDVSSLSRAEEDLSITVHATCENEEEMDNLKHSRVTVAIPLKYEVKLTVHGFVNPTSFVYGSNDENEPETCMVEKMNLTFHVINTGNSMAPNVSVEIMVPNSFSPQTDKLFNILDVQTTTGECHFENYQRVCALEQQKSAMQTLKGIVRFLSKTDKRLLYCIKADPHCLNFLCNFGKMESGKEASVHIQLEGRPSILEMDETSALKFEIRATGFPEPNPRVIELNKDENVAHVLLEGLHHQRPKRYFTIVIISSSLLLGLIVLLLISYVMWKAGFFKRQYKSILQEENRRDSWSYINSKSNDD
Chain of ATP-binding cassette sub-family B member 6 (Homo sapiens) (Q9NP58 whole entry, looked up): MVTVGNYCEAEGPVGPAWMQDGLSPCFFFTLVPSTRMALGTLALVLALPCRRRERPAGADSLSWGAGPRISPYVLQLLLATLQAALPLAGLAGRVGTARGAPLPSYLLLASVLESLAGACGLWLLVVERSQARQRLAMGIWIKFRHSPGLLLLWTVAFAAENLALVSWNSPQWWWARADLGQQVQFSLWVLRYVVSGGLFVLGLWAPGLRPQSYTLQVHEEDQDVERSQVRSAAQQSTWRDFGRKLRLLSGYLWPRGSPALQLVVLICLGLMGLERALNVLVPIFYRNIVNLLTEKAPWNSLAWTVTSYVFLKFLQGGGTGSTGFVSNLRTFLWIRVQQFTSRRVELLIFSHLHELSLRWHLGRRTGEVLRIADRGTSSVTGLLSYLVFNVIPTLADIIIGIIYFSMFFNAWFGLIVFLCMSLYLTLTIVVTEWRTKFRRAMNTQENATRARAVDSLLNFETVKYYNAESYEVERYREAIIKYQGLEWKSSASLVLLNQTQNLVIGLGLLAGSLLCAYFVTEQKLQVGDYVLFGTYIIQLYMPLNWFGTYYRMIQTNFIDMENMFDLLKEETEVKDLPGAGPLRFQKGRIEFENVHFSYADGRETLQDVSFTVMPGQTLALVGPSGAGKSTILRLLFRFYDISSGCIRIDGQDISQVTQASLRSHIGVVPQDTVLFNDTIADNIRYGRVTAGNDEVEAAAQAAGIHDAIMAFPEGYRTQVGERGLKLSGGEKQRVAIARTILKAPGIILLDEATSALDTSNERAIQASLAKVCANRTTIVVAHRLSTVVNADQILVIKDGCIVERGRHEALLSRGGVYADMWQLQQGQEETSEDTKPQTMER
Chain of Beta-2 adrenergic receptor (Homo sapiens) (P07550 whole entry, looked up): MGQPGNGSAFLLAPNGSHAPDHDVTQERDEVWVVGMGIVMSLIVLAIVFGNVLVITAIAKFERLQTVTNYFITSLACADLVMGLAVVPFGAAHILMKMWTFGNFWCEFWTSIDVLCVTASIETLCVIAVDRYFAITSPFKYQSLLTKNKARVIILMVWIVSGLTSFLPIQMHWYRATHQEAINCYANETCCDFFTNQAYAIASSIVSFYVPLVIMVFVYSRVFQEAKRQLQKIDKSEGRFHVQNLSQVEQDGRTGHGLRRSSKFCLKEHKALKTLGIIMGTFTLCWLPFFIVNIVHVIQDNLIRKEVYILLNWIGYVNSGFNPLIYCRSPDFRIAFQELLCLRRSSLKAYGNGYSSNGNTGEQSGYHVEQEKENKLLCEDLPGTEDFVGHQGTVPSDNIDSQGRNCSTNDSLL

What is called inhibition is the drop in the measured response relative to a control, in per cent. In the case of `O=C1CCCN1C(=O)CCC(=O)N1CCCC1=O`, the percent of DMSO control GFP in test [1] is 107% (inactive). Besides, the GFP response vs DMSO in [2] was 95.1% (inactive); in [4], 87.4% (inactive). In addition, in test [3], the percent response of DMSO control is 109% (inactive). Also, the GFP response, % of DMSO in [5] is 106% (inactive). This molecule returned a double positive events in [6] of 62.6%. In [6], the vesicle binding response was 235% (inactive). The inhibition in test [7] was -11.9% (inactive); in test [11], -9.79% (inactive); in test [15], -2% (inactive). The superoxide response (% of plate) in test [8] is 96.9% (inactive). Moreover, in test [9], the aptamer binding inhibition was 0% (inactive). The figures for the response in test [10] and in test [12] were -7.65% (inactive) and -1.12% (inactive), respectively. For the same molecule, in [13], the binding (% of control) was 95.6% (inactive). For the same molecule, the efflux inhibition (fraction of control) in test [14] is -0.1 (inactive). For the same molecule, the differentiation response in [16] is 2.2% (inactive).

On to `CSCCC(NC(=O)/C(=C/c1ccc2c(c1)OCO2)NC(=O)c1cccc([N+](=O)[O-])c1)C(=O)O` (stereo not given), for which the percent of DMSO control GFP in test [1] is 93.7% (inactive). Besides, the GFP response vs DMSO in [2] is 123% (inactive); in [4], 86.4% (inactive). In addition, the percent response of DMSO control in test [3] is 101% (inactive). Also, in [5], the GFP response, % of DMSO was 91.9% (inactive). Moreover, the double positive events in [6] was determined as 63.7%. Moreover, the vesicle binding response in test [6] was 169% (inactive). Also, the inhibition is 4.52% (inactive) in test [7], -5.32% (inactive) in test [11] and 14% (inactive) in test [15]. For the same molecule, the superoxide response (% of plate) in test [8] was 93.4% (inactive). The aptamer binding inhibition in test [9] is 4% (inactive). Further, the response in [10] was 0.64% (inactive); in [12], 0.74% (inactive). In [13], the binding (% of control) is 105% (inactive). For the same molecule, the efflux inhibition (fraction of control) in [14] was -0.31 (inactive). Besides, the differentiation response in test [16] was -6.55% (inactive).

For the molecule `Cc1oc2cc(O)cc(O)c2c(=O)c1-c1ccc2c(c1)OCCCO2`, the percent of DMSO control GFP in [1] was 95.6% (inactive). The GFP response vs DMSO in [2] was 103% (inactive); in test [4] it was 128% (inactive). In addition, in [3], the percent response of DMSO control was 88.2% (inactive). Also, the GFP response, % of DMSO in test [5] was 91.7% (inactive). In test [6], this molecule came in with a double positive events of 60.8%. In [6], the vesicle binding response was 195% (inactive). The inhibition was 14.6% (inactive) in test [7], 21% (inactive) in test [11] and 8% (inactive) in test [15]. Also, the superoxide response (% of plate) in [8] was 100% (inactive). The aptamer binding inhibition in test [9] is 3% (inactive). Further, the response in test [10] is 5% (inactive); in test [12] it was 0.59% (inactive). The binding (% of control) in test [13] was 101% (inactive). Further, the efflux inhibition (fraction of control) in [14] is 0.01 (inactive). For the same molecule, the differentiation response in test [16] is 12% (inactive).

In the case of `CC1(C)CC(=O)c2c(nc3ccccc3c2N)C1`, the percent of DMSO control GFP in test [1] is 105% (inactive). In addition, the figures for the GFP response vs DMSO in test [2] and in test [4] were 90.9% (inactive) and 104% (inactive), respectively. Further, the percent response of DMSO control in [3] was 111% (inactive). Also, in test [5], the GFP response, % of DMSO is 99.2% (inactive). Further, the double positive events in test [6] was found to be 62.1%. For the same molecule, in [6], the vesicle binding response was 259% (inactive). In addition, the figures for the inhibition in test [7], in test [11] and in test [15] were -3.57% (inactive), -2.7% (inactive) and 9% (inactive), respectively. For the same molecule, the superoxide response (% of plate) in [8] is 89.8% (inactive). Also, the aptamer binding inhibition in test [9] was 0% (inactive). Moreover, the response in test [10] is -12.4% (inactive); in test [12], -3.81% (inactive). Moreover, the binding (% of control) in test [13] is 102% (inactive). For the same molecule, in [14], the efflux inhibition (fraction of control) is -0.29 (inactive). Further, in test [16], the differentiation response was 0.24% (inactive).

On to `CC(=O)Nc1ccc2[nH]c(C)c(CC=C(Cl)Cl)c(=O)c2c1`, for which the percent of DMSO control GFP in test [1] is 105% (inactive). Also, the GFP response vs DMSO in test [2] was 113% (inactive); in [4] it was 87.3% (inactive). Besides, in [3], the percent response of DMSO control was 93.9% (inactive). The GFP response, % of DMSO in [5] is 94.8% (inactive). This molecule also displayed a double positive events in [6] of 61.1%. In test [6], the vesicle binding response is 146% (inactive). The values for the inhibition in test [7], in [11] and in test [15] were 12.6% (inactive), -17.8% (inactive) and 11% (inactive), respectively. For the same molecule, the superoxide response (% of plate) in test [8] is 110% (inactive). The aptamer binding inhibition in [9] was 4% (inactive). Further, the figures for the response in test [10] and in [12] were 5.01% (inactive) and 0.46% (inactive), respectively. Besides, the binding (% of control) in test [13] is 97.9% (inactive). Also, in test [14], the efflux inhibition (fraction of control) was 0.14 (inactive). Moreover, the differentiation response in test [16] is -5.68% (inactive).
